# The campaign covered roughly 39,000 compounds. About 1,500 (3.8%) were called active. The sample as a whole holds a higher share of actives than the screen did.
# Tested on: HSkMC (human skeletal muscle cells)
# Experiment: cytotoxicity call (relative viability < 0.9)
# Details: 10 µM
row,SMILES,cytotoxicity call
1,COC(=O)C1=C(C)NC(C)=C(C(=O)NCCCN2CCC(c3ccccc3)(c3ccccc3)CC2)[C@@H]1c1ccc([N+](=O)[O-])cc1,inactive
2,COc1ccc(CN(C)C[C@H]2OCCCC[C@@H](C)Oc3ccc(NC(=O)Nc4ccc(C(F)(F)F)cc4)cc3C(=O)N([C@H](C)CO)C[C@@H]2C)cc1,active
3,C[C@@H]1CN([C@@H](C)CO)C(=O)c2cc(NS(=O)(=O)c3ccc(Cl)cc3)ccc2O[C@@H](C)CCCCO[C@@H]1CN(C)Cc1ccc(C(F)(F)F)cc1,inactive
4,C[C@@H]1CCCCO[C@@H](CN(C)C(=O)NC2CCCCC2)[C@H](C)CN([C@@H](C)CO)C(=O)c2cc(NC(=O)Cc3ccccc3)ccc2O1,inactive
5,CN(C)CCCNC(=O)C[C@H]1CC[C@H]2[C@@H](COC[C@@H](O)CN2S(=O)(=O)c2ccc(Cl)cc2)O1,inactive
6,CN1C(=O)c2cc(NC(=O)C3CCOCC3)ccc2OC[C@@H]2O[C@H](CC(=O)NCc3ccccc3F)CC[C@@H]21,inactive
7,C[C@H]1CN([C@@H](C)CO)C(=O)Cc2cc(NS(=O)(=O)c3ccc(F)cc3)ccc2O[C@@H]1CN(C)Cc1ccc(Oc2ccccc2)cc1,inactive
8,CN1C(=O)c2cc(NC(=O)Nc3ccccc3F)ccc2OC[C@H]2O[C@@H](CC(=O)Nc3cccc(Cl)c3)CC[C@@H]21,inactive
9,C[C@@H]1CN([C@H](C)CO)C(=O)c2cc(NC(=O)Nc3ccc(C(F)(F)F)cc3)ccc2O[C@H]1CN(C)CC1CCCCC1,inactive
10,C[C@H]1CCCCO[C@@H](CN(C)C(=O)Cc2ccccc2)[C@@H](C)CN([C@@H](C)CO)C(=O)c2cc(NS(=O)(=O)c3cccs3)ccc2O1,inactive
11,COCCOC(=O)N1C(=O)[C@@]2(c3cc(C#Cc4ccc(OC)cc4)ccc31)[C@H](c1ccc(OCCO)cc1)N1[C@H](c3ccccc3)[C@H](c3ccccc3)OC(=O)[C@H]1[C@@H]2C(N)=O,inactive
12,O=c1cc(-c2ccccc2)[nH]c(=O)[nH]1,inactive
13,C[C@@H]1CCCCO[C@H](CN(C)Cc2ccncc2)[C@@H](C)CN([C@H](C)CO)C(=O)c2cc(NS(C)(=O)=O)ccc2O1,inactive
14,COc1ccc(NC(=O)Nc2ccc3c(c2)C(=O)N([C@H](C)CO)C[C@@H](C)[C@H](CN(C)C(=O)Nc2c(C)noc2C)OCCCC[C@@H](C)O3)cc1,inactive

# Reference: the antibiotic and cytotoxicity screens of Wong et al. (2023)
